Compound activity (PubChem)
A selection: hits, their analogues and other compounds. The true share with any hit is near 7.3%.
Rab9 promoter act – qHTS Assay for Rab9 Promoter Activators; Huh7 Rab9 promoter-luciferase reporter, luminescence, 24 h; Potency, µM (highest dose often 9.22 µM), usual class: activators; 320,000 compounds, 2.8% hits; AID 485297, 2010; also: nearly all actives have a fitted effect of over 60% in size
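Huh7 reporter line, Rab9 promoter upstream of luciferase. Compound exposure 24 h at 37 °C in reduced-serum medium with 10% FBS. Read-out: luminescence.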
KinaseGlo FLuc – Counterscreen for Luciferase (Kinase-Glo TM) Inhibition | Luciferin 4-monooxygenase (Photuris pensylvanica), Q27757 | Kinase-Glo luciferase, ATP luminescence, 8 min | Potency, µM (doses to about 38.3 µM), hits mostly inhibitors | 200,000 compounds, 0.28% hits | AID 1379, 2008; also: nearly all actives have a fitted effect of over 60% in size
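Light output from Kinase-Glo luciferase with luciferin and 10 uM ATP in 50 mM imidazole pH 7.2, KCl, MgCl2, Tween 20, BSA; compound pin-delivered, 8-min ambient incubation, then luminescence read.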
NPC1 promoter act – qHTS Assay for NPC1 Promoter Activators; AID 485313, 2010; Potency, µM (highest dose often 9.22 µM), usual class: activators; 320,000 compounds, 2.4% hits; Huh7 NPC1 promoter luciferase reporter, 24 h; also: nearly all actives have a fitted effect of over 60% in size
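Huh7 reporter cells (NPC1 promoter driving luciferase) are dosed with compound for 24 h at 37 °C, 5% CO2; luciferase detection reagent is then added and luminescence measured after 10 min at ambient temperature.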
ELG1 genotoxic – qHTS screen for small molecules that induce genotoxicity in human embryonic kidney (HEK293T) cells expressing luciferase-tagged ELG1; HEK293T ELG1-luciferase reporter, luminescence, 16 h; Potency, µM (top dose mostly 46 µM), usual class: activators; 330,000 compounds, 1.3% hits; also: nearly all actives have a fitted effect of over 60% in size
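Step 1: seed 2,000 HEK293T ELG1-luciferase cells per well. Step 2: add compound or DMSO, incubate 16 hr at 37 °C. Step 3: ONE-Glo, 30 min at room temperature, read luminescence.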
SMN2 splice up – qHTS Assay for Enhancers of SMN2 Splice Variant Expression | Potency, µM (top dose mostly 46.1 µM), hits mostly activators | HEK293 SMN2-luciferase splicing reporter, luminescence, 30-36 h | AID 1458, 2008 | 210,000 compounds, 2.8% hits; also: nearly all actives have a fitted effect of over 55% in size
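HEK293 cells carry an SMN2 […]–luciferase reporter in which exon 7 inclusion puts luciferase in frame. Cells were plated 10-12 h before compound addition, then incubated 30-36 h at 37C. ONE-Glo luminescence was read; sodium butyrate at 4.5 mM final served as control.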
FLuc modulator – qHTS profiling assay for firefly luciferase inhibitor/activator using purifed enzyme and Km concentrations of substrates (counterscreen for miR-21 project); Luciferin 4-monooxygenase (Photinus pyralis), P08659; purified FLuc, Km substrates, luminescence inhibition; Potency, µM (series often up to 57.5 µM), actives largely listed as inhibitors; AID 588342, 2011; 360,000 compounds, 6.9% hits; also: nearly all actives have a fitted effect of over 55% in size
Target sequence (P08659 whole entry, looked up): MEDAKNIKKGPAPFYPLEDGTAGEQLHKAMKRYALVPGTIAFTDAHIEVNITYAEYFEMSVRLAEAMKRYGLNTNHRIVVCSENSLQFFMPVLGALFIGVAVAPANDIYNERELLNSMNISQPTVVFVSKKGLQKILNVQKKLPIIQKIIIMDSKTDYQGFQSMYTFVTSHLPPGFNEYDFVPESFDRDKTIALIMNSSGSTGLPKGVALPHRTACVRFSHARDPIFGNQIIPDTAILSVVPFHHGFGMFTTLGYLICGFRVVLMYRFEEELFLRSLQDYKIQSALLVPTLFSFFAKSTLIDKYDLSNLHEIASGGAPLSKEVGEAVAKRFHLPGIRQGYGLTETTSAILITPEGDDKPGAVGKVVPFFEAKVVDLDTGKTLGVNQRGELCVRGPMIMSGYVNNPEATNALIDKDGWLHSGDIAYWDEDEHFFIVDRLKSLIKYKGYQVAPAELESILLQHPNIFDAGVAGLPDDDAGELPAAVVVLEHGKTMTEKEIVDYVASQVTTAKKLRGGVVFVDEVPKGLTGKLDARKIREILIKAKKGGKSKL
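Purified P. pyralis luciferase, 10 nM final, with Km-level 10 uM D-luciferin and 10 uM ATP in 50 mM Tris acetate pH 7.5, 10 mM Mg acetate, 0.01% Tween-20, 0.05% BSA; 6-point qHTS titration about 60 µM downward; luminescence read.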
A number is an active result; [ ] = remark or other dose. Calls follow the shape of the dose curve; as a rule, active = well fitted curve in the direction sought with a large enough effect; inconclusive = small, poorly fitted or top-dose-only effect, or another doubt; inactive = no such curve, though single readings can be large; an effect the other way counts as inactive or inconclusive.

For COc1ccc(-c2cccc(NS(=O)(=O)c3cc([N+](=O)[O-])ccc3Cl)c2)nn1 the results were Rab9 promoter act inactive, NPC1 promoter act inactive, ELG1 genotoxic inactive and FLuc modulator inactive.
Screening Cc1ccc(OCc2cc(C(=O)Nc3ccccc3)oc2C)cc1 returned Rab9 promoter act inactive, KinaseGlo FLuc inactive, NPC1 promoter act inactive, ELG1 genotoxic inconclusive, SMN2 splice up inactive and FLuc modulator 19µM.
For Cc1ccc(NC(=O)Cn2cc(C(=O)c3ccco3)c3ccccc32)c(C)c1 the results were FLuc modulator inactive.
`O=C(Nc1ccc(-c2nc3ccccc3[nH]2)cc1)c1c(F)c(F)c(F)c(F)c1F` gave Rab9 promoter act inactive, KinaseGlo FLuc inactive, NPC1 promoter act inactive, ELG1 genotoxic inactive, SMN2 splice up inactive and FLuc modulator inactive.
`CCOC(=O)c1c(N)sc(C(N)=O)c1C` gave Rab9 promoter act inactive, KinaseGlo FLuc inactive, NPC1 promoter act inactive, ELG1 genotoxic inactive, SMN2 splice up inactive and FLuc modulator inactive.
For CN(CC(=O)Nc1ccccc1Cl)C(=O)CSc1nncs1 the results were Rab9 promoter act inactive, NPC1 promoter act inactive, ELG1 genotoxic inactive and FLuc modulator inactive.
For CCCC(=O)NCCc1c(I)[nH]c2ccc(OC)cc12 the results were SMN2 splice up inactive.
For C[C@H]1Cc2c(-c3ccccc3)nc3c(c2CO1)CN(C(=O)NCCc1c[nH]c2ccccc12)CC3 the results were KinaseGlo FLuc inactive[7.66 µM] and SMN2 splice up inactive[9.22 µM].
`O=C1C(=O)c2c(C(=O)c3ccccc3)coc2-c2ccccc21` gave Rab9 promoter act inactive, KinaseGlo FLuc inactive, NPC1 promoter act inactive, ELG1 genotoxic 10µM, SMN2 splice up inactive and FLuc modulator inconclusive.
`COC(=O)c1ccccc1NC(=O)c1ncoc1-c1ccco1` gave FLuc modulator inactive.
Screening CCOC(=O)COc1ccccc1C1Nc2ccccc2C(=O)N1c1cccc(Cl)c1 (centres undefined) returned Rab9 promoter act 2.82µM, KinaseGlo FLuc inactive, NPC1 promoter act inconclusive, ELG1 genotoxic inconclusive, SMN2 splice up 20µM and FLuc modulator inactive.
Screening Cc1ccc(OCc2nc(-c3ccc(C(=O)N4CCN(c5cccc(C(F)(F)F)c5)CC4)cc3)oc2C)cc1 returned SMN2 splice up inactive and FLuc modulator inactive.
CCOC(=O)c1cccc(NC(=O)c2cccnc2)c1 was read as Rab9 promoter act inactive, KinaseGlo FLuc inactive, NPC1 promoter act inactive, ELG1 genotoxic inactive, SMN2 splice up inactive and FLuc modulator inactive.
`O=C(CN1CCOCC1)Nc1ccc(-c2nc3ccccc3[nH]2)cc1` gave Rab9 promoter act inconclusive, KinaseGlo FLuc inactive, NPC1 promoter act inconclusive, ELG1 genotoxic inconclusive, SMN2 splice up inactive and FLuc modulator 13µM.
Screening CCc1ccc(Nc2nnc(SC3CCOC3=O)s2)cc1 (centres undefined) returned Rab9 promoter act inactive, KinaseGlo FLuc inactive, NPC1 promoter act inactive, ELG1 genotoxic inactive, SMN2 splice up inactive and FLuc modulator 21µM.
`c1ccc(-c2onc(-c3ccco3)c2-c2ccc3[nH]ccc3c2)cc1` gave Rab9 promoter act inactive, NPC1 promoter act inactive, ELG1 genotoxic inactive and FLuc modulator 19µM.
`O=c1[nH]c(=S)[nH]c2c1CN(CCCN1CCOCC1)CN2` gave KinaseGlo FLuc inactive[7.66 µM] and SMN2 splice up inactive[9.22 µM].
Screening COc1ccc(C/C(C)=N/NC(=S)Nc2ccc(C(C)C)cc2)cc1 returned Rab9 promoter act inactive, KinaseGlo FLuc inactive, NPC1 promoter act inactive, ELG1 genotoxic inactive, SMN2 splice up inactive and FLuc modulator inconclusive.
`CCCOc1ccc(-c2nnc(-c3ccncc3)o2)cc1` gave Rab9 promoter act inconclusive, KinaseGlo FLuc inactive, NPC1 promoter act 3.5µM, ELG1 genotoxic 2.1µM, SMN2 splice up inconclusive and FLuc modulator 4.8µM.
CCOC(=O)c1nn(-c2ccc(C)cc2)cc1C(=O)c1ccccc1 was read as Rab9 promoter act 2.82µM, KinaseGlo FLuc inactive, NPC1 promoter act 3.98µM, ELG1 genotoxic 2.59µM, SMN2 splice up 11.2µM and FLuc modulator 1.9µM.
